From PubChem BioAssay AID1159580 (chemical genetic matrix, 2015)
The whole screen tested about 5,500 compounds, of which about 2,000 (36%) were called active. Another 18% or so got no clear call; they are omitted. No stated cut-off is given here; in the data, active means normalized growth mostly below about 0.91 (no sharp cut-off); inconclusive means no clear call, values can overlap the other calls; inactive means mostly above about 0.92. Some of the results follow.

Test: chemical genetic growth profiling, strain panel (AID 1159580);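 further: tested at 20 µM; growth read once vehicle control cultures reached saturation at 30 °C; 1 = growth at the plate median or of vehicle wells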
Conditions: growth OD
[1] = S. cerevisiae deletion strains, locus YDL101C, strain DUN1, stronger effect = lower value
[2] = S. cerevisiae deletion strains, locus YHR030C, strain SLT2, stronger effect = lower value

Measured: normalized growth

CCn1nc(C)cc1C(=O)Sc1cccc(Br)c1
inactive: S. cerevisiae deletion strains, locus YAR019C, strain CDC15, stronger effect = lower value 0.917 | S. cerevisiae deletion strains, locus YBL105C, strain PKC1, stronger effect = lower value 0.934 | S. cerevisiae deletion strains, locus YBR135W, strain CKS1, stronger effect = lower value 0.91 | S. cerevisiae deletion strains, locus YBR136W, strain MEC1, stronger effect = lower value 0.942 | S. cerevisiae deletion strains, locus YBR160W, strain CDC28, stronger effect = lower value 0.924 | S. cerevisiae deletion strains, locus YDL017W, strain CDC7, stronger effect = lower value 0.935 | S. cerevisiae deletion strains, locus YDL028C, strain MPS1, stronger effect = lower value 0.924 | [1] 0.951 | S. cerevisiae deletion strains, locus YDL108W, strain KIN28, stronger effect = lower value 0.93 | S. cerevisiae deletion strains, locus YDL132W, strain cdc53, stronger effect = lower value 0.922 | S. cerevisiae deletion strains, locus YDL214C, strain PRR2, stronger effect = lower value 0.706 | S. cerevisiae deletion strains, locus YDR052C, strain DBF4, stronger effect = lower value 0.971 | S. cerevisiae deletion strains, locus YDR054C, strain cdc34, stronger effect = lower value 0.885 | S. cerevisiae deletion strains, locus YDR226W, strain ADK1, stronger effect = lower value 0.925 | S. cerevisiae deletion strains, locus YER133W, strain GLC7, stronger effect = lower value 0.784 | S. cerevisiae deletion strains, locus YFL029C, strain CAK1, stronger effect = lower value 0.904 | S. cerevisiae deletion strains, locus YFR003C, strain YPI1, stronger effect = lower value 0.932 | S. cerevisiae deletion strains, locus YFR028C, strain CDC14, stronger effect = lower value 0.933 | S. cerevisiae deletion strains, locus YGR040W, strain KSS1, stronger effect = lower value 0.747 | S. cerevisiae deletion strains, locus YGR052W, strain FMP48, stronger effect = lower value 0.725 | S. cerevisiae deletion strains, locus YHR082C, strain KSP1, stronger effect = lower value 0.626 | S. cerevisiae deletion strains, locus YIL147C, strain SLN1, stronger effect = lower value 0.933 | S. cerevisiae deletion strains, locus YJL095W, strain BCK1, stronger effect = lower value 0.551 | S. cerevisiae deletion strains, locus YJL128C, strain PBS2, stronger effect = lower value 0.913 | S. cerevisiae deletion strains, locus YJR016C, strain ILV3, stronger effect = lower value 0.921 | S. cerevisiae deletion strains, locus YJR066W, strain TOR1, stronger effect = lower value 0.543 | S. cerevisiae deletion strains, locus YKL048C, strain ELM1, stronger effect = lower value 0.924 | S. cerevisiae deletion strains, locus YKL101W, strain HSL1, stronger effect = lower value 0.786 | S. cerevisiae deletion strains, locus YKL193C, strain SDS22, stronger effect = lower value 0.927 | S. cerevisiae deletion strains, locus YKL203C, strain TOR2, stronger effect = lower value 0.746 | S. cerevisiae deletion strains, locus YML070W, strain DAK1, stronger effect = lower value 0.727 | S. cerevisiae deletion strains, locus YMR001C, strain CDC5, stronger effect = lower value 0.904 | S. cerevisiae deletion strains, locus YMR205C, strain PFK2 (second series), stronger effect = lower value 0.819 | S. cerevisiae deletion strains, locus YMR277W, strain FCP1, stronger effect = lower value 0.914 | S. cerevisiae deletion strains, locus YNL006W, strain LST8, stronger effect = lower value 0.917 | S. cerevisiae deletion strains, locus YNL161W, strain CBK1, stronger effect = lower value 0.937 | S. cerevisiae deletion strains, locus YNL183C, strain NPR1, stronger effect = lower value 0.629 | S. cerevisiae deletion strains, locus YNL207W, strain RIO2, stronger effect = lower value 0.918 | S. cerevisiae deletion strains, locus YNL222W, strain SSU72, stronger effect = lower value 0.917 | S. cerevisiae deletion strains, locus YOL078W, strain AVO1, stronger effect = lower value 0.91 | S. cerevisiae deletion strains, locus YOL136C, strain PFK27, stronger effect = lower value 0.701 | S. cerevisiae deletion strains, locus YOR119C, strain RIO1, stronger effect = lower value 0.741 | S. cerevisiae deletion strains, locus YOR329C, strain SCD5, stronger effect = lower value 0.935 | S. cerevisiae deletion strains, locus YPL204W, strain HRR25, stronger effect = lower value 0.676 | S. cerevisiae deletion strains, locus YPL209C, strain IPL1, stronger effect = lower value 0.936 | S. cerevisiae deletion strains, locus YPR025C, strain CCL1, stronger effect = lower value 0.935 | S. cerevisiae deletion strains, locus YPR106W, strain ISR1, stronger effect = lower value 0.97 | S. cerevisiae deletion strains, locus YPR111W, strain DBF20, stronger effect = lower value 0.955 | S. cerevisiae deletion strains, strain NNK1, stronger effect = lower value 0.963 | S. cerevisiae deletion strains, strain TSCII, stronger effect = lower value 0.908
active: S. cerevisiae deletion strains, locus YDR477W, strain SNF1, stronger effect = lower value 0.65 | S. cerevisiae deletion strains, locus YER123W, strain YCK3, stronger effect = lower value 0.592 | S. cerevisiae deletion strains, locus YFL009W, strain cdc4, stronger effect = lower value 0.883 | S. cerevisiae deletion strains, locus YFR019W, strain FAB1, stronger effect = lower value 0.737 | S. cerevisiae deletion strains, locus YGR092W, strain DBF2, stronger effect = lower value 0.332 | [2] 0.613 | S. cerevisiae deletion strains, locus YHR079C, strain IRE1, stronger effect = lower value 0.476 | S. cerevisiae deletion strains, locus YHR205W, strain SCH9, stronger effect = lower value 0.527 | S. cerevisiae deletion strains, locus YJL157C, strain FAR1, stronger effect = lower value 0.638 | S. cerevisiae deletion strains, locus YJR066W, strain TOR1 (second series), stronger effect = lower value 0.227 | S. cerevisiae deletion strains, locus YKL067W, strain YNK1, stronger effect = lower value 0.714 | S. cerevisiae deletion strains, locus YLR113W, strain HOG1, stronger effect = lower value 0.461 | S. cerevisiae deletion strains, locus YLR133W, strain CKI1, stronger effect = lower value 0.724 | S. cerevisiae deletion strains, locus YLR403W, strain SFP1, stronger effect = lower value 0.566 | S. cerevisiae deletion strains, locus YNL020C, strain ARK1, stronger effect = lower value 0.697 | S. cerevisiae deletion strains, locus YNL307C, strain MCK1 (second series), stronger effect = lower value 0.601 | S. cerevisiae deletion strains, locus YOR061W, strain CKA2, stronger effect = lower value 0.662 | S. cerevisiae deletion strains, locus YOR231W, strain MKK1, stronger effect = lower value 0.486 | S. cerevisiae deletion strains, locus YPL031C, strain PHO85, stronger effect = lower value 0.619 | S. cerevisiae deletion strains, locus YPL153C, strain RAD53, stronger effect = lower value 0.551 | S. cerevisiae deletion strains, locus YPL256C, strain CLN2, stronger effect = lower value 0.634

CCOC(=O)c1nnc2cc(C)nn2c1C
inactive: S. cerevisiae deletion strains, locus YAL013W, strain DEP1, stronger effect = lower value 0.981 | S. cerevisiae deletion strains, locus YBR229C, strain ROT2, stronger effect = lower value 1.01 | [1] 0.98 | S. cerevisiae deletion strains, locus YDR150W, strain NUM1, stronger effect = lower value 0.951 | S. cerevisiae deletion strains, locus YEL061C, strain CIN8, stronger effect = lower value 1 | S. cerevisiae deletion strains, locus YGR078C, strain PAC10, stronger effect = lower value 1 | [2] 1.01 | S. cerevisiae deletion strains, locus YHR087W, strain rtc3, stronger effect = lower value 1 | S. cerevisiae deletion strains, locus YJR043C, strain POL32, stronger effect = lower value 0.987 | S. cerevisiae deletion strains, locus YJR075W, strain HOC1, stronger effect = lower value 1.03 | S. cerevisiae deletion strains, locus YKL190W, strain CNB1, stronger effect = lower value 0.995 | S. cerevisiae deletion strains, locus YLR039C, strain RIC1, stronger effect = lower value 1.04 | S. cerevisiae deletion strains, locus YLR058C, strain SHM2 (second series), stronger effect = lower value 1.01 | S. cerevisiae deletion strains, locus YLR085C, strain ARP6, stronger effect = lower value 1 | S. cerevisiae deletion strains, locus YLR262C, strain YPT6, stronger effect = lower value 1.06 | S. cerevisiae deletion strains, locus YML094W, strain GIM5, stronger effect = lower value 0.968 | S. cerevisiae deletion strains, locus YMR219W, strain ESC1, stronger effect = lower value 1 | S. cerevisiae deletion strains, locus YMR263W, strain SAP30, stronger effect = lower value 0.95 | S. cerevisiae deletion strains, locus YMR307W, strain GAS1, stronger effect = lower value 0.989 | S. cerevisiae deletion strains, locus YNL128W, strain TEP1, stronger effect = lower value 1.01 | S. cerevisiae deletion strains, locus YNL153C, strain GIM3, stronger effect = lower value 0.988 | S. cerevisiae deletion strains, locus YNL298W, strain CLA4 (second series), stronger effect = lower value 1.03 | S. cerevisiae deletion strains, locus YNL322C, strain KRE1, stronger effect = lower value 1 | S. cerevisiae deletion strains, locus YNR030W, strain Alg12, stronger effect = lower value 1.03 | S. cerevisiae deletion strains, locus YPL055C, strain LGE1, stronger effect = lower value 0.923 | S. cerevisiae deletion strains, locus YPL241C, strain CIN2, stronger effect = lower value 0.986 | S. cerevisiae deletion strains, locus YPR135W, strain CTF4, stronger effect = lower value 1 | S. cerevisiae strains, strain wild type, stronger effect = lower value 1.02
